# Inconclusive results are not listed. A structure can be active in one record and inactive in another. Calls of active or inactive are those of the source. Rule for the calls, unless noted: active = hit-call score of the fitted dose curve at least 0.9, where 1 is the maximum; inactive = score below 0.9.
# Columns and labels:
# [1] = CCTE_Shafer_MEA_dev_per_network_spike_spike_percent: CCTE's Neural Network Formation Assay for Percent of Spikes in a Network Spike, Shafer Lab (AID 2284054)
# Procedure, shortened: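 Developing networks of rat cortical neurons are dosed at day 0 and recorded extracellularly four times up to day 12. The endpoint is the area under the curve of percent spikes in network spikes, fitted in the negative direction relative to DMSO.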
# [2] = CCTE_Shafer_MEA_dev_LDH: CCTE's Lactate Dehydrogenase Assay for Cytotoxicity in the Neural Network Formation Assay, Shafer Lab (AID 2284068; active = hit-call score of the fitted dose curve at least 0.9, where 1 is the maximum;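 note: exposure for twelve days from plating with re-dosing on DIV 5 and 9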)
# Procedure, shortened: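 Primary rat cortical neurons were cultured on PEI-coated MEA plates and exposed from plating through day 12, with compound renewed at medium changes on DIV 5 and 9. LDH activity was read spectrophotometrically; loss of signal versus DMSO indicates reduced viability.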
# [3] = UKN5_HCS_SBAD2_neurite_outgrowth: University of Konstanz (UKN) Leist Lab Neurite Outgrowth Assay in human iPSC-derived immature Dorsal Root Ganglia Neurons (UKN5) (AID 2284070); details: actives raise or lower the signal
# Procedure, shortened: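 Neurite outgrowth is quantified as calcein-AM-labelled neurite area in human iPSC-derived peripheral neurons treated for 24 h, starting 1 h after plating in medium with CHIR99021 (1.5 uM), SU5402 (5 uM) and DAPT (5 uM).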
# [4] = CCTE_Shafer_MEA_dev_AB: CCTE's Alamar Blue Assay for Cytotoxicity in the Neural Network Formation Assay, Shafer Lab (AID 2284083; active = hit-call score of the fitted dose curve at least 0.9, where 1 is the maximum;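 note: resazurin reduction fluorescence as viability of cultured neurons; twelve days of exposure from plating with re-dosing on DIV 5 and 9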)
# Procedure, shortened: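 Resazurin fluorescence, relative to DMSO, gauges viability after twelve days of exposure that began at plating of rat cortical neurons (1.5 x 10^5 cells/well, 48-well MEA); treatment renewed with full medium exchange on DIV 5 and 9.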
# [5] = CCTE_Shafer_MEA_dev_mutual_information_norm: CCTE's Neural Network Formation Assay for Mutual Information Normalization, Shafer Lab (AID 2284091);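 for AC50: mutual information between electrodes summarised as area under curve across four recording days; potency is for a decrease in mutual information relative to DMSO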
# Procedure, shortened: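 Exposure of primary rat cortical neurons began at plating and ran to DIV 12, with full media and treatment renewal after DIV 5 and 9 recordings. Mutual information AUC (DIV 5–12) was analysed for loss versus DMSO.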
# [6] = CCTE_Shafer_MEA_dev_correlation_coefficient_mean: CCTE's Neural Network Formation Assay for Mean Correlation Coefficient, Shafer Lab (AID 2284093);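 for AC50: well mean pairwise spike train correlation integrated as AUC over recording days 5 to 12; potency fitted for loss of correlation relative to DMSO vehicle wells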
# Procedure, shortened: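 Primary rat cortical neurons on PEI-coated 48-well MEA plates (16 electrodes/well) were exposed from plating day 0 through DIV12, with compound renewed at DIV5 and 9. Pairwise spike correlations were averaged per well; trapezoidal AUC across DIV5, 7, 9, 12.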
# [7] = UKN2_HCS_IMR90_neural_migration: University of Konstanz (UKN) Leist Lab Neural Crest Cell Migration Assay in human induced IMR90 Pluripotent Stem Cells (UKN2) (AID 2284204); details: actives raise or lower the signal
# Procedure, shortened: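 Using a 96-well stopper format with PLO/laminin/fibronectin coating, neural crest cells from iPSC migrate in cytokine-supplemented N2-S medium; after 24 h, chemicals are applied for a further 24 h, then cells are imaged after dye staining.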
# [8] = IUF_NPC1b_proliferation_BrdU_72hr: Leibniz Research Institute for Environmental Medicine (IUF) 72-hour Neural Progenitor Cell Bromodeoxyuridine (BrdU) Proliferation Assay (NPC1b) (AID 2284207)
# Procedure, shortened: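 Neural progenitor spheres of human fetal origin are treated for three days; BrdU added for the last 16 h is quantified by luminescence ELISA, with DMSO as baseline and EGF/FGF omission as positive control.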
# [9] = IUF_NPC1a_proliferation_area_72hr: Leibniz Research Institute for Environmental Medicine (IUF) 72-hour Neural Progenitor Cell Proliferation Area Assay (NPC1a) (AID 2284208)
# Procedure, shortened: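 Single 0.25–0.35 mm human fetal neural progenitor spheres in proliferation medium with EGF and FGF, exposed 72 h from plating without renewal at 37C, pH 7.2-7.6. Sphere area growth measured by automated phase-contrast imaging, relative to DMSO.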
# [10] = UKN4_HCS_LUHMES_cell_viability: Viability Assessment in the University of Konstanz (UKN) Leist Lab Neurite Outgrowth Assay in human LUHMES cells (UKN4) (AID 2284232)
# Procedure, shortened: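 Measured in replated, 2-day-differentiated LUHMES cells treated 24 h; stained 30 min with H-33342 and calcein-AM before high-content imaging.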
# [11] = UKN2_HCS_IMR90_cell_viability: Viability Assessment in the University of Konstanz (UKN) Leist Lab Neural Crest Cell Migration Assay in human induced IMR90 Pluripotent Stem Cells (UKN2) (AID 2284233);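 note: viability of neural crest cells differentiated from IMR90 iPSC measured by calcein-AM fluorescence imaging; cells exposed to compound for 24 h after a 24 h migration phase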
# Procedure, shortened: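 cMINC format, iPSC-derived neural crest (IMR90); 24 h migration (EGF/FGF, N2-S), then 24 h toxicant. Calcein-AM/H-33342 stain 30 min; fluorescence intensity by HCS; DMSO-normalised, bidirectional fitting.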
# [12] = IUF_NPC2c_oligodendrocyte_migration_120hr: Leibniz Research Institute for Environmental Medicine (IUF) 120-hour Neural Progenitor Cell Migration Assay for Oligodendrocyte Migration (NPC2c) (AID 2284297);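 note: O4-positive oligodendrocyte migration distance divided by radial glia migration distance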
# Procedure, shortened: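 Human fetal neural progenitor spheres (0.3 mm) are plated on poly-D-lysine/laminin in N2 differentiation medium and exposed for 120 h, with half-medium renewal at day 3. Oligodendrocyte (O4+) migration distance comes from ICC imaging, normalised to radial glia migration.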
# [13] = IUF_NPC2a_radial_glia_migration_120hr: Leibniz Research Institute for Environmental Medicine (IUF) 120-hour Neural Progenitor Cell Migration Assay for Radial Glia Migration (NPC2a) (AID 2284298)
# Procedure, shortened: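 Human fetal-cortex neural progenitor spheres (0.3 mm) plated on poly-D-lysine/laminin in N2 differentiation medium, exposed 120 h at 37C with half-medium renewal at day 3. Radial glia migration distance (um) measured from Hoechst-stained nuclei images; DMSO baseline.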
# [14] = IUF_NPC2a_radial_glia_migration_72hr: Leibniz Research Institute for Environmental Medicine (IUF) 72-hour Neural Progenitor Cell Migration Assay for Radial Glia Migration (NPC2a) (AID 2284299)
# Procedure, shortened: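 Spheres of human primary neural progenitors migrate on poly-D-lysine/laminin under compound exposure at 37C, 5% CO2. The 72 h radial glia migration distance comes from brightfield images, measured manually.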
# [15] = IUF_NPC2b_neuronal_migration_120hr: Leibniz Research Institute for Environmental Medicine (IUF) 120-hour Neural Progenitor Cell Migration Assay for Neuron Migration (NPC2b) (AID 2284300)
# Procedure, shortened: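 0.3 mm hNPC spheres on poly-D-lysine/laminin in N2 differentiation medium exposed 120 h, half-medium refresh day 3; 7 concentrations, DMSO max 0.1%. Neuron (TUBB3) distance from sphere core by ICC imaging, normalised to radial glia migration.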
# [16] = IUF_NPC3_neuronal_differentiation_120hr: Leibniz Research Institute for Environmental Medicine (IUF) 120-hour Neuronal Differentiation Assay (NPC3) (AID 2284301)
# Procedure, shortened: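 Neuronal differentiation of primary human neural progenitors measured by high-content imaging: percent TUBB3+ of Hoechst+ nuclei within migrated area at 120 h, seven-point serial dilution plus solvent control, gain or loss relative to DMSO.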
# [17] = IUF_NPC4_neurite_length_120hr: Leibniz Research Institute for Environmental Medicine (IUF) 120-hour Neuronal Morphology Assay for Neurite Length (NPC4) (AID 2284302)
# Procedure, shortened: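 Neurons from differentiating human fetal neural progenitor spheres are scored for average neurite length after five days of compound exposure. Fitting uses DMSO as negative control.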
# [18] = IUF_NPC2-5_cytotoxicity_72hr: Cytotoxicity Assessment at 72 hours in the Leibniz Research Institute for Environmental Medicine (IUF) Neural Progenitor Cell Migration and Differentiation Assay for Cytotoxicity (NPC2-5) (AID 2284306; active = hit-call score of the fitted dose curve at least 0.9, where 1 is the maximum;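 note: LDH release into supernatant measured by resorufin fluorescence marking membrane damage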)
# Procedure, shortened: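 Primary human neural progenitor spheres migrate and differentiate on laminin. Compound is present from the start of differentiation, with DMSO kept at or below 0.1%. At 72 h, supernatant LDH is quantified fluorometrically, with values fitted in the positive direction.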
# [19] = IUF_NPC2-5_cytotoxicity_120hr: Cytotoxicity Assessment at 120 hours in the Leibniz Research Institute for Environmental Medicine (IUF) Neural Progenitor Cell Migration and Differentiation Assay (NPC2-5) (AID 2284307; active = hit-call score of the fitted dose curve at least 0.9, where 1 is the maximum)
# Procedure, shortened: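 Human fetal (GW 16-19) neural progenitor spheres (0.3 mm) plated on poly-D-lysine/laminin in N2 differentiation medium, exposed 120 h with half-medium renewal at day 3; 7 concentrations plus solvent control, DMSO ≤0.1%. LDH release in supernatant read by resorufin fluorescence.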
# [20] = IUF_NPC2-5_cell_number_120hr: Cell Number Assessment at 120 hours in the Leibniz Research Institute for Environmental Medicine (IUF) Neural Progenitor Cell Migration and Differentiation Assay (NPC2-5) (AID 2284308);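 note: count of Hoechst-stained nuclei in migration zone around plated human neural progenitor spheres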
# Procedure, shortened: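 Human fetal neural progenitor spheres (0.3 mm) plated on poly-D-lysine/laminin in N2 differentiation medium, exposed five days across 7 concentrations with half-medium refresh at day 3. Hoechst-positive nuclei counted in migration area at 120 h, relative to DMSO.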
# [21] = IUF_NPC2-5_viability_120hr: Viability Assessment at 120 hours in the Leibniz Research Institute for Environmental Medicine (IUF) Neural Progenitor Cell Migration and Differentiation Assay (NPC2-5) (AID 2284312)
# Procedure, shortened: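 Human fetal (GW 16-19) neural progenitor spheres of 0.3 mm were plated on poly-D-lysine/laminin in N2 differentiation medium and exposed from day 0 for 120 h, with half-medium refresh at day 3. Viability was read as alamar blue resazurin-to-resorufin fluorescence against DMSO.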
# [22] = IUF_NPC1_cytotoxicity_72hr: Cytotoxicity Assessment at 72 hours in the Leibniz Research Institute for Environmental Medicine (IUF) Neural Progenitor Cell Proliferation Assay (NPC1) (AID 2284332; active = hit-call score of the fitted dose curve at least 0.9, where 1 is the maximum;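 note: rising LDH signal means more cytotoxicity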)
# Procedure, shortened: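 Readout is fluorescence from LDH-dependent resazurin conversion, sampled from culture medium after compound contact lasting 72 h. Each well holds one 0.25-0.35 mm human progenitor sphere kept at 37C, 5% CO2 with EGF and FGF.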
structure (smiles),measurement,setting,value
C/C(=C/C=C/[C@@H](C)C(=O)O)[C@H]1CN[C@H](C(=O)O)[C@H]1CC(=O)O,AC50,[1],2330 nM (active)
same,outcome,[1],inactive
same,AC50,[2],6750 nM (active)
same,outcome,[3],inactive
same,outcome,[4],inactive
same,AC50,[5],50.7 nM (active)
same,outcome,[5],inactive
same,AC50,[6],1560 nM (active)
same,outcome,[6],inactive
same,outcome,[7],inactive
same,outcome,[8],inactive
same,outcome,[9],inactive
same,outcome,[10],inactive
same,outcome,[11],inactive
same,outcome,[12],inactive
same,outcome,[13],inactive
same,outcome,[14],inactive
same,outcome,[15],inactive
same,outcome,[16],inactive
same,AC50,[17],40.6 nM (active)
same,outcome,[18],inactive
same,outcome,[19],inactive
same,outcome,[20],inactive
same,outcome,[21],inactive
same,outcome,[22],inactive

# — PubChem BioAssay (EPA / NIEHS)
